# From PubChem
# CYP2C19 act: activators of human cytochrome P450 2C19. 96,000 tested, under 10 active. recombinant CYP2C19, luciferin-H EGE luminescence; active compounds read high; 0 = fully inhibited enzyme, 1 = untreated enzyme. activation factor at 5 µM;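 active means activation factor of at least 2 at 5 µM in the primary screen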;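 further: 0 = wells with 2.5 mM tranylcypromine and 1 = vehicle-only wells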
# Target sequence (P33261 whole entry, looked up): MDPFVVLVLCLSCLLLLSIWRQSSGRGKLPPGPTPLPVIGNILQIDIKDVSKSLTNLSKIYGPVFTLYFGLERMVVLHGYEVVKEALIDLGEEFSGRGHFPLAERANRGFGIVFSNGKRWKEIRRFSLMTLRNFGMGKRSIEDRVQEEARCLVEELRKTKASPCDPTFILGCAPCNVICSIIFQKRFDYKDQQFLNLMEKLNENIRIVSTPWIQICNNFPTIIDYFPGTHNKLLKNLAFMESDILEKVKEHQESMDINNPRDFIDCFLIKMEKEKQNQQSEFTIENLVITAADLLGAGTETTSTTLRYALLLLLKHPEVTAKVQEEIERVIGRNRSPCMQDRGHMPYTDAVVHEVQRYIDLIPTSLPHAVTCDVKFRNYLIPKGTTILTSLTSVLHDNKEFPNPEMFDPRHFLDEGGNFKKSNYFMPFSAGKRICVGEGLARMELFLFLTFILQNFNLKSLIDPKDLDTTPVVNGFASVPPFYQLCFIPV
# CYP2C19 inhib: blocks human cytochrome P450 2C19. CYP2C19 Supersomes, luciferin-H EGE luminescence, 30 min. inhibition, % at 5 µM. 96,000 compounds, 21% hits;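 active means CYP2C19 inhibition above a set limit at 5 µM in the primary screen, cut at about 50% in these data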;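 further: plate controls were negative control wells for no effect and 2.5 mM tranylcypromine positive control for full effect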
# EphB4 ephrin blk: EphB4-ephrin-B2 interaction antagonism; P54760; EphB4 LBD / TNYL-RAW-Alexa532 peptide, fluorescence polarization; inhibition, % at 7 µM; 97,000 compounds, 0.15% hits;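 active means inhibition above the screen-wide mean inhibition plus 3 SD, cut at about 15% in these data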;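 further: 0% = DMSO wells and 100% = excess unlabeled TNYL-RAW peptide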
# CYP2C9 inh: inhibitors of human CYP2C9; P11712; CYP2C9 Supersomes, luciferin-H conversion, luminescence; inhibition, % at 5 µM; 96,000 compounds, 20% hits;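 active means blocking of liver enzyme CYP2C9 beyond about 50% at 5 µM, limit read from the data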
# CYP2C9 activ: CYP2C9 (human) activation | recombinant CYP2C9, luciferin-H conversion, luminescence; active compounds read high; factor 1 = untreated enzyme, 0 = blocked | activation factor at 5 µM | 96,000 compounds, 1.4% hits | P11712 | AID 1024;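 active means activation factor of 2 or more for CYP2C9 at a 5 µM dose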;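 further: 0 = sulfaphenazole-blocked wells and 1 = vehicle-only wells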
# * marks the source's active call; other numbers are inactive results; . = no result shown; [ ] = another dose, or the depositor's remark. The list is not random: actives were taken first. Their share in the collection is about 27%.
SMILES,CYP2C19 act,CYP2C19 inhib,EphB4 ephrin blk,CYP2C9 inh,CYP2C9 activ
COc1ccc(CCNC2CC(=O)N(CCc3ccc(OC)c(OC)c3)C2=O)cc1OC (configuration not stated),1,-3,-4,-5,1
C=CCn1c(NC(=O)c2ccc(C)cc2)c(C#N)sc1=N,1,-2,-7,-9,1.1
NC(=O)CSc1nnc(-c2cccs2)n1-c1ccccc1,1,4,0,4,1
CNc1nc2ccccc2n1/N=C/c1cccc(OC)c1OC,0.9,13,3,2,1
COc1ccc(CCNC(=O)C2CCCN(Cc3nc(-c4ccccc4C)oc3C)C2)cc1OC (configuration not stated),0.7,26,-4,33,0.7
CCn1ncc(/C=C/C(=O)NCc2cn(C)nc2C)c1C,1,-1,-7,-1,1
Cc1ccc(S(=O)(=O)Cc2cn3cccnc3n2)cc1,0.9,10,.,-14,1.1
CCCCCCCCn1c(=O)c(C(=O)OCC)c(O)c2ccccc21,0.6,42,6,78*,0.2
COc1cc(CN2C(=O)C(NC(=O)c3ccco3)(C(F)(F)F)C3=C2CC(C)(C)CC3=O)cc(OC)c1 (configuration not stated),0.9,14,-1,60*,0.4
CC(C)(C)CC(=O)NC(=S)NCCc1ccccc1,0.7,31,2,30,0.7
Cc1ccc(S(=O)(=O)N2CCN(C(=O)c3cc4c(C)nn(-c5ccccc5C)c4s3)CC2)cc1,0.6,42,-5,63*,0.4
COc1ccc(-c2[nH]ncc2Oc2ccccc2OC)c(O)c1,0.1,94*,-2,75*,0.3
COc1ccc(N2CCN(C(=O)Cc3ccc(-n4c(=O)[nH]c5ccccc5c4=O)cc3)CC2)cc1,.,.,4,.,.
O=C(CN1CCC(NC(=O)c2ccco2)CC1)Nc1cccc2ccccc12,.,.,2,.,.
CN1C(=O)c2ccccc2N(C)C1c1cccs1 (configuration not stated),0.9,9,4,2,1
CC(C)n1c(NCc2nc3ccccc3n2C)nc2ccccc21,0.2,84*,4,54*,0.5
Cc1ncc(CSc2nnnn2-c2ccccc2)c(N)n1,0.4,64*,5,-13,1.1
c1ccc(Nc2nnc(SCc3cccc4ccccc34)s2)cc1,0.7,34,6,-111,2.1*
O=C(c1ccc(CS(=O)(=O)c2ccc(Br)cc2)o1)N1CCN(c2ncccn2)CC1,0.4,56*,-2,81*,0.2
COc1ccc(-c2c/c(=N\c3nc(-c4ccccc4)c(C)s3)c3ccccc3o2)cc1O,0.7,28,3,93*,0.1
CC(=O)Oc1oc(-c2ccccc2)nc1/C=N/c1ccccn1,0.6,38,-1,21,0.8
OC(COc1ccc2ccccc2c1Br)Cn1cnc(-c2ccccc2)c1 (configuration not stated),0.9,5,5,28,0.7
CCOC(=O)c1cnc(SCC(=O)N2CCc3ccccc32)nc1N,1.1,-10,0,-5,1.1
CCCC(=O)Nc1nc(-c2ccc(OC)cc2)cs1,0.4,64*,12,96*,0
Cc1cccc(C)c1NC(=O)CSCc1cccc(CSCC(=O)Nc2c(C)cccc2C)n1,0.9,7,1,17,0.8
SMILES,CYP2C19 act,CYP2C19 inhib,EphB4 ephrin blk,CYP2C9 inh,CYP2C9 activ
CCSc1nnc(-c2cccs2)o1,1.1,-6,4,-1,1
COCCCNC(=O)C1CCN(S(=O)(=O)N(CC(C)C)CC(C)C)CC1,.,.,4,4,1
Nc1ccc(S(=O)(=O)N2CCCc3ccccc32)cc1,0.3,74*,-1,-273,3.7*
N#Cc1c(-c2ccc(Cl)cc2)ccn2nc(C3CCCCC3)nc12,0.7,26,0,85*,0.1
CC1CCCCN1C(=O)CSc1nnc(-c2c[nH]c3ccccc23)o1 (configuration not stated),0.2,79*,.,-15,1.2
Cc1ccc(C(=O)CSc2nnc(-c3ccco3)n2CC2CCCO2)cc1 (configuration not stated),0.8,21,2,2,1
COc1ccc(N2CCN(CCCNS(=O)(=O)c3c(C)noc3/C=C/N(C)C)CC2)cc1,1,1,2,62*,0.4
CCS(=O)(=O)c1ccc2c(c1)N(S(C)(=O)=O)CC(C(=O)NCc1ccccc1OC)O2 (configuration not stated),0.8,17,7,62*,0.4
Brc1ccc(-c2noc(CCc3ccccc3)n2)o1,0.5,47,-4,10,0.9
Cc1ccc(S(=O)(=O)NCc2ccco2)cc1C,0.2,80*,.,-172,2.7*
CCOC1(OCC)N=C(N)C2(C#N)C(c3ccc(NC(C)=O)cc3)C12C#N (configuration not stated),0.9,9,-4,88*,0.1
C=CCN(CC=C)CC(=O)Nc1ccc(S(N)(=O)=O)cc1,.,.,-1,.,.
O=C1Nc2ccc(NS(=O)(=O)c3cccs3)c3cccc1c23,0.1,89*,-2,89*,0.1
COc1cc(C(=O)NCCc2cn3ccc(C)cc3n2)cc(OC)c1OC,0.8,20,5,0,1
CCCc1cc(C(=O)Nc2sc3c(c2C(=O)OCC)CCCC3)no1,1.3,-28,-10,-16,1.2
COc1ccc(S(=O)(=O)NC(C)C(=O)O)cc1 (configuration not stated),0.9,6,3,6,0.9
CCOC(=O)c1ccccc1NS(=O)(=O)c1ccc(S(=O)(=O)N2CCCC2)cc1,0,97*,.,91*,0.1
CC(=O)Cc1nsc(NC(=O)C2Cc3ccccc3C(=O)O2)n1 (configuration not stated),1,-3,-1,-5,1.1
CC1CCC(Nc2nnnn2-c2ccccc2)CC1 (configuration not stated),1.1,-7,-8,-11,1.1
Cn1c(=O)[nH]c(=O)c2c1nc(NCCCn1ccnc1)n2Cc1ccccc1,0.2,80*,-3,96*,0
CCn1c(SCc2ccc(C(=O)Nc3nccs3)cc2)nnc1-c1ccc(N)cc1,0.7,29,-1,68*,0.3
Cc1ccsc1C=Nc1c(C)n(C)n(-c2ccccc2)c1=O,1.2,-19,-9,-27,1.3
CC(C)(C)OC(=O)NC(CCNC=C1C(=O)OC(C)(C)OC1=O)C(=O)O (configuration not stated),1.1,-12,-1,15,0.8
O=C(CSc1nnc(Cc2ccccc2)n1Cc1ccccc1)NCc1ccco1,.,.,2,.,.
CCCN1C(=O)C(O)(CC(=O)c2ccc3c(c2)OCCO3)c2ccccc21 (configuration not stated),0.2,76*,-3,44,0.6
Cc1noc(C)c1CSc1nc2sc3c(c2c(=O)n1C)CCCC3,0.8,19,4,40,0.6
Cc1cccc(NC(=O)CSc2nc(-c3ccccc3)c(C#N)c(=O)[nH]2)c1C,0.6,41,-13,93*,0.1
